From PubChem BioAssay
SW480 rerep – A quantitative high throughput screen for small molecules that induce DNA re-replication in SW480 colon adenocarcinoma cells; SW480 DNA re-replication, Hoechst DNA content imaging, 48 h; Potency, µM (top dose mostly 46.1 µM), for the others: at the top dose re-replication activation, actives largely listed as activators; 340,000 compounds, 1.8% hits; AID 624297, 2012; further: potency means the concentration at half of the fitted maximal effect; % of control where 0% means no effect; nearly all actives have a fitted effect of over 55% in size
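SW480 cells exposed to compounds for 48 hr at 37 C, 5% CO2, then Hoechst-stained 40 min. Nuclear DNA content imaged by fluorescence scanning (405 nm excitation, 500-530 nm emission); re-replication scored as increased high-intensity nuclei.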
ATXN viability – Viability Counterscreen for Primary qHTS for Inhibitors of ATXN expression. S2 cells (HEK-293 line with an ATXN2-luciferase reporter) viability, CellTiter-Fluor protease fluorescence, 24 h. Potency, µM (titrated, usually from 56.7 µM), hits mostly cytotoxic. 400,000 compounds, 0.49% hits. AID 651635, 2014; further: potency means the concentration at half of the fitted maximal effect; nearly all actives have a fitted effect of over 40% in size
MCF10A rereplic – A quantitative high throughput screen for small molecules that induce DNA re-replication in MCF 10a normal breast cells; MCF 10A DNA re-replication, Hoechst nuclear intensity, 48 h; Potency, µM (titrated, usually from 46.1 µM), for inactives: top-dose activity, positive = re-replication, hits mostly activators; 350,000 compounds, 2.9% hits; AID 624296, 2012; further: potency means the concentration at half of the fitted maximal effect; % of control where 0% means no effect; nearly all actives have a fitted effect of over 50% in size
ATXN2 expr inh – Primary qHTS for Inhibitors of ATXN expression; 360,000 compounds, 0.72% hits; HEK-293 ATXN2-luciferase reporter, luminescence, 24 h; Potency, µM (highest dose often 57 µM), for inactives: at the highest dose activity change, negative = inhibition, hits mostly inhibitors; further: potency means the concentration at half of the fitted maximal effect; on the % scale 0 is the no-effect control and ±100 the full control effect; nearly all actives have a fitted effect of over 55% in size
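qHTS (up to 57 uM final) was run with 24 h compound exposure of reporter cells at 37 °C. Each well was multiplexed: SteadyGlo luminescence measured ATXN2-luciferase expression after a fluorogenic Gly-Phe-AFC viability readout (25 uM final).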
PINK1 expr mod – A Quantitative High throughput Screen to Identify Chemical Modulators of PINK1 Expression | PINK1 immunofluorescence, high-content cytometry, 24 h | Potency, µM (series often up to 76.6 µM), for the others: at the top dose activation (PINK1 increase), usual class: activators | 410,000 compounds, 0.2% hits | AID 624263, 2012; active means well fitted activation curve with a large enough effect; inconclusive means small, poorly fitted or top-dose-only effect; cell line not stated here; further: potency means the concentration at half of the fitted maximal effect; % of control where 0% means no effect; nearly all actives have a fitted effect of over 65% in size
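Cells are seeded, rested 12 hours, then given compound at five concentrations or DMSO for 24 hours. After fixation, blocking and antibody staining, PINK1 amount and mitochondrial localization are scored; CCCP serves as control.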
IL-1B inflam inh – qHTS for Inhibitors of Inflammasome Signaling: IL-1-beta AlphaLISA Primary Screen. THP-1 LPS/ATP IL-1B secretion, AlphaLISA, 16 h; stronger effect = lower value. activity change, % at 57.5 µM. 360,000 compounds, 4.7% hits; in the data active means activity change below about -50%; inconclusive means mostly about -30% to -49%; further: on the % scale 0 is the no-effect control and ±100 the full control effect
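THP-1 cells pretreated 1 hr with compounds (up to 57.5 uM final), then stimulated with LPS (250 ng/mL final) plus ATP (1.25 mM final); secreted IL-1B measured by AlphaLISA after 16 hr, decreased signal indicating inhibition.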
* hit, by the source's call; i = inactive; ? = inconclusive; . = no result given; [ ] = dose if it differs, or a comment. The list is not random: actives were taken first. Their share in the collection is about 7.1%. Unless noted, the call rests on the fitted dose curve; in most records, active means well fitted curve in the direction sought with a large enough effect; inconclusive means small, poorly fitted or top-dose-only effect, or another doubt; inactive means no such curve, though single readings can be large; an effect the other way counts as inactive or inconclusive.

SMILES	SW480 rerep	ATXN viability	MCF10A rereplic	ATXN2 expr inh	PINK1 expr mod	IL-1B inflam inh
COc1cc(Cl)c(C)cc1NC(=O)C1CCCN(c2ncnc3onc(-c4ccc(F)cc4)c23)C1 (configuration not stated)	.	i	.	2.0%	0.9%	.
Cc1ccc(N(C(=O)c2snc(C(N)=O)c2N)C(C(=O)NCc2ccccc2)c2ccncc2)c(C)c1 (configuration not stated)	?	i	?	19.0%	1.7%	-51.0*
O=C(Cc1ccc(F)cc1)NCCc1csc(-c2cccc(F)c2)n1	.	i	.	-29.4%	0.5%	.
O=C(NCc1ccc(F)cc1)c1ccc(NC(=O)N2CC3CCCN3c3ccccc32)cc1 (configuration not stated)	.	?	.	-23.3%	-1.1%	.
O=C(NCC12CC3CC(CC(C3)C1)C2)c1cc2n(n1)C(C(F)(F)F)CC(c1ccco1)N2 (configuration not stated)	?	i	?	4.3%	8.9%	-87.4*
c1ccc(-n2cnc3cc(NCc4cccs4)ccc32)cc1	13µM*	i	?	56.0%	21.4%[38.3 µM]	-27.8
COc1ccc(C(=O)Oc2ccc(F)cc2C(=O)/C=C/c2ccc(OC)c(OC)c2)cc1	?	i	-0.2%	-6.5%	-3.2%	-0.7
CN(C)C(=O)CSc1ncnc2scc(-c3ccccc3)c12	27.5%	i	-25.3%	7.3%	-1.3%	-11.8
CCCC(=O)NC(c1ccccc1OC)c1ccc2cccnc2c1O (configuration not stated)	?	i	16.9%	?	0.5%	140.0
CCOC(=O)COc1ccc2nsnc2c1	-5.4%	i	-0.9%	-16.1%	-0.2%	9.1
COc1ccc(Nc2nc3ccc(OC)cc3s2)cc1	-2.3%	i	?	35.6%	1.4%	?
Cc1cc(C)cc(NC(=S)Nc2ccc3cn[nH]c3c2)c1	-0.5%	i	-2.9%	12.4%	1.2%	-53.1*
Cc1cccc(NC(=O)CSc2nc3ccccc3nc2N2CCOCC2)c1C	.	?	.	6.9%	0.5%	.
CCC1=Nc2cc(C(=O)NCCN3CCOCC3)ccc2Sc2ccc(C)cc21	?	i	-1.8%	2.4%	0.8%	9.5
[2H]c1c([2H])c([2H])c(-c2nc(N3CCCCCC3)sc2C(=O)c2ccccc2)c([2H])c1[2H]	?	i	7.31µM*	11.7%	2.0%	-18.4
Cc1ccc(C(=O)CC(SCC(=O)O)c2ccc([N+](=O)[O-])cc2)cc1 (configuration not stated)	?	?	18.4µM*	.	3.8%	?
COc1ccc(-c2csc(NC(=O)c3c(C)noc3C)n2)cc1	-0.6%	i	-8.1%	4.5%	4.1%	-51.5*
O=C(c1noc2c1CCCC2)N1CCC(CO)(Cc2ccccc2Cl)CC1	0.7%	i	?	-21.9%	1.5%	-81.2*
COc1ccc(NC(=O)c2ccc(-c3ccc([N+](=O)[O-])cc3)o2)cc1OC	1.3%	?	?	-34.7%	0.1%	-76.5*
O=C(NCC1CCN(Cc2ccccc2F)CC1)Nc1cccc(Br)c1	-0.1%	i	-5.5%	-29.9%	4.1%	-84.0*
COCc1c(C(=O)N2CCC(N3CCCCC3)CC2)cnn1-c1ncc(C)c(-c2cccs2)n1	.	.	.	.	0.0%	.
CCOCc1cc(CN2CCN(c3ccccc3OC)CC2)c(O)c2ncccc12	.	.	.	.	2.8%	.
CCC(=O)Nc1ccc(CC)cc1-c1nc2ccccc2n(CC(=O)Nc2cccc(Cl)c2)c1=O	.	.	.	.	3.0%	.
Cc1ccc(-c2nc(S(=O)(=O)c3ccc(C)cc3)c(N(C)C)o2)cc1	0.5%	?	-0.5%	-2.2%	4.3%	-11.3
CCCCN(CC)CCNC(=O)c1cc2c(=O)[nH]c3ccc(C)cc3c2s1	25.9%	i	-15.3%	-14.4%	-2.0%	-99.7*
SMILES	SW480 rerep	ATXN viability	MCF10A rereplic	ATXN2 expr inh	PINK1 expr mod	IL-1B inflam inh
CCn1c(C(=O)N(C2CC2)C2CC2)cc2c3c(ncn3C)c(Nc3cc(C)n(C)n3)nc21	.	.	.	-0.6%	.	.
COC(=O)c1ccc(OCC2c3cc(OC)c(OC)cc3CCN2C(=O)Cc2ccc(OC)cc2)cc1 (configuration not stated)	.	i	.	-3.1%	-4.7%	.
COc1ccccc1N(C(=O)c1snc(C(N)=O)c1N)C(C(=O)NCc1ccccc1)c1ccc(O)cc1 (configuration not stated)	15.5%	i	?	0.9%	-0.7%	-72.4*
COc1ccc(OC)c(NC(=O)CSc2ncnc3c2cnn3-c2ccccc2Cl)c1	3.7%	i	?	-32.1%	-2.0%	-79.4*
C=CCN(c1ccccc1)S(=O)(=O)c1cccc(C(=O)NCC(c2ccc(OC)cc2)N2CCCCC2)c1 (configuration not stated)	?	i	?	?	27.7%	-65.8*
CNC(=O)/C(C#N)=C/c1c(N2CCN(c3cccc(Cl)c3)CC2)nc2c(C)cccn2c1=O	0.4%	.	2.91µM*	-28.0%	5.4%	-66.3*
COc1ccc(-n2nnnc2C(c2ccccc2)N2CCN(C/C=C/c3ccccc3)CC2)cc1 (configuration not stated)	.	i	.	-28.2%	1.1%	-55.5*
CCNS(=O)(=O)c1ccc(CCC(=O)N2CCN(c3cccc(Cl)c3)CC2)cc1	-5.3%	i	9.8%	-5.1%	2.0%	-51.4*
COC(=O)c1sc2cccc(F)c2c1S(=O)(=O)N1CCN(c2ccc(C)cc2C)CC1	.	i	.	4.9%	-0.3%	.
Cc1cc(/C=C2\C=Cc3ccccc32)ccc1N(C)C	.	.	.	.	5.2%	.
CCOC(=O)c1c(NC(=S)N2CCOCC2)sc2c1CCN(C(=O)OCC)C2	?	i	?	?	-2.1%	.
C=CCNC(=O)/C(C#N)=C/c1c(N2CCN(c3cccc(Cl)c3)CC2)nc2c(C)cccn2c1=O	4.2%	.	20.6µM*	-18.7%	5.0%	-5.0
CCc1cccc(CN2CCC(CNC(=O)Nc3ccc(Cl)cc3)CC2)c1	-17.7%	i	-1.6%	.	0.7%	5.9
O=C(CCN1C(=O)/C(=C\c2ccccc2Cl)SC1=S)N1CCN(c2ccccc2)CC1	-1.6%	i	6.51µM*	-3.1%	0.8%	-107.1*
CN1CCN(C(=O)c2cc3cc(Cl)ccc3[nH]2)CC1	3.4%	i	3.1%	.	-0.1%	-3.0
